Records with an inconclusive call do not appear. Entries that show only a call come without a potency. Values without a mark were called inactive. The source made the active and inactive calls. Calls come from the whole dose curve; as a rule, active = well fitted curve in the direction sought with a large enough effect in the repeat runs; inconclusive = weak or mixed curves; inactive = no such curve, though single readings can be large; an effect the other way counts as inactive or inconclusive.
tested on: not listed separately; test: qHTS assay to identify small molecule antagonists of the retinoid-related orphan receptor gamma (ROR-gamma) signaling pathway - cell viability counter screen (AID 1159520); details: Tet-on RORgamma CHO cells viability, ATP luminescence, 16 h; series mostly up to 92.4 µM
Outline: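 Cytotoxicity was read from cellular ATP (CellTiter-Glo luminescence) after 16 hr at 37 C with 1 uM doxycycline induction. The inducer was added 2 hr after compound transfer to Tet-on ROR gamma CHO cells.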
Note: nearly all actives have a fitted effect of over 50% in size.

Row | Structure (SMILES) | outcome | activity, negative = cytotoxicity
1 | Cc1cccc(C)c1NC(=O)CC12CCCN1CCC2 | inactive | –
2 | C[C@@H]1C[C@H]2[C@@H]3C[C@H](F)C4=CC(=O)C(Cl)=C[C@]4(C)[C@@]3(F)[C@@H](O)C[C@]2(C)[C@@]1(O)C(=O)CO | inactive | –
3 | C=CC(=O)OCCCl | inactive | –
4 | C[N+]1(CC2COC(c3ccccc3)(c3ccccc3)O2)CCCCC1 (stereo not given) | – | -0.623% [at 19 µM]
5 | CO[Si](C)(OC)c1ccccc1 | inactive | –
6 | CC(C)[C@H]1CC[C@@H](C)CC1=O | inactive | –
7 | Cc1nc(C2CCCCC2)c(-c2ccc(S(N)(=O)=O)c(F)c2)o1 | inactive | –
8 | CCOC(=O)COC(=O)c1ccccc1C(=O)OCC | inactive | –
9 | CCOC(=O)c1cnc2c(cnn2CC)c1NN=C(C)C | inactive | –
10 | CC(=O)c1ccc2ccccc2c1 | inactive | –
11 | COc1ccc2cc1Oc1cc3c(cc1OC)CC[N+](C)(C)[C@H]3Cc1ccc(cc1)Oc1c(OC)c(OC)cc3c1[C@@H](C2)[N+](C)(C)CC3 | inactive | –
12 | O=S(=O)(O)c1cccc2ccccc12 | inactive | –
13 | C1CCC2(CCCCO2)OC1 | inactive | –
14 | C[C@H]1C[C@H]2[C@@H]3CCC4=CC(=O)C=C[C@]4(C)[C@H]3C(=O)C[C@]2(C)[C@@]1(O)C(=O)CO | inactive | –
15 | CC1=NN(c2cc(S(=O)(=O)O)ccc2Cl)C(=O)C1N=Nc1ccccc1 (stereo not given) | inactive | –
16 | O=S(=O)(O)c1cccc(S(=O)(=O)O)c1 | inactive | –
17 | Nc1ccncc1N | inactive | –
18 | CCN(Cc1ccccc1)c1ccccc1 | inactive | –
19 | CC[N+](CC)(CC(=O)Nc1c(C)cccc1C)Cc1ccccc1 (tested in a mixture with another compound) | inactive | –

Row | Structure (SMILES) | outcome | activity, negative = cytotoxicity
20 | CN(C)CCCN(C)CCCN(C)C | inactive | –
21 | Cc1ccnc(NS(=O)(=O)c2ccc(N)cc2)n1 | inactive | –
22 | CCCCCCCCCCCCCCCCCCO | inactive | –
23 | O=C(O)Cc1csc(-c2ccc(Cl)cc2)n1 | inactive | –
24 | NC(=O)N1c2ccccc2CC(=O)c2ccccc21 | inactive | –
25 | CCCCCC(C)N (stereo not given) | inactive | –
26 | Nc1ccn([C@@H]2O[C@H](CO)[C@@H](O)[C@@H]2O)c(=O)n1 | inactive | –
27 | CN1CCC(=C2c3ccccc3CCc3cccnc32)CC1 | inactive | –
28 | CCCCc1nc(Cl)c(CO)n1Cc1ccc(-c2ccccc2-c2nn[nH]n2)cc1 | inactive | –
29 | c1ccc2sc(SN3CCOCC3)nc2c1 | inactive | –
30 | CCN(C=O)CC | inactive | –
31 | CC(=O)C1CCCCC1=O (stereo not given) | inactive | –
32 | COc1cc(-c2ccc(=O)[nH]n2)ccc1OC(F)F | inactive | –
33 | CCCc1ncc(C[n+]2ccccc2C)c(N)n1 | inactive | –
34 | O=C(CO)[C@@H](O)[C@H](O)[C@H](O)CO | inactive | –
35 | CC(CC=O)CC(C)(C)C (stereo not given) | inactive | –
36 | Clc1cc(Cl)c(Cl)nc1Cl | inactive | –
37 | CCNS(=O)(=O)c1ccc(C)cc1 | inactive | –
38 | Cc1coc2ccccc2c1=O | inactive | –

target: Nuclear receptor ROR-gamma (Homo sapiens) (UniProt P51449); test: qHTS assay to identify small molecule antagonists of the retinoid-related orphan receptor gamma (ROR-gamma) signaling pathway (AID 1159521;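 note: CHO cells with doxycycline inducible ROR-gamma driving an RORE luciferase reporter; top concentration of the series differs between compounds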); details: Tet-on RORgamma CHO cells, RORE-luciferase, 16 h; series mostly up to 92.4 µM
Outline: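 Decreased RORE-driven luciferase luminescence indicates antagonism. Tet-on RORγ CHO cells received compound, then 1 uM final doxycycline 2 h later; signal read after 16 h incubation.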

Row | Structure (SMILES) | Potency | activity change, negative = inhibition
39 | Cc1cccc(C)c1NC(=O)CC12CCCN1CCC2 | inactive | –
40 | C[C@@H]1C[C@H]2[C@@H]3C[C@H](F)C4=CC(=O)C(Cl)=C[C@]4(C)[C@@]3(F)[C@@H](O)C[C@]2(C)[C@@]1(O)C(=O)CO | inactive | –
41 | C[N+]1(CC2COC(c3ccccc3)(c3ccccc3)O2)CCCCC1 (stereo not given) | – | 7.79% [at 19 µM]
42 | CO[Si](C)(OC)c1ccccc1 | inactive | –
43 | CC(C)[C@H]1CC[C@@H](C)CC1=O | inactive | –
44 | Cc1nc(C2CCCCC2)c(-c2ccc(S(N)(=O)=O)c(F)c2)o1 | inactive | –
45 | CCOC(=O)COC(=O)c1ccccc1C(=O)OCC | inactive | –
46 | CCOC(=O)c1cnc2c(cnn2CC)c1NN=C(C)C | inactive | –
47 | CC(=O)c1ccc2ccccc2c1 | inactive | –
48 | COc1ccc2cc1Oc1cc3c(cc1OC)CC[N+](C)(C)[C@H]3Cc1ccc(cc1)Oc1c(OC)c(OC)cc3c1[C@@H](C2)[N+](C)(C)CC3 | inactive | –
49 | O=S(=O)(O)c1cccc2ccccc12 | inactive | –
50 | C1CCC2(CCCCO2)OC1 | inactive | –
51 | CC1=NN(c2cc(S(=O)(=O)O)ccc2Cl)C(=O)C1N=Nc1ccccc1 (stereo not given) | inactive | –
52 | Nc1ccncc1N | inactive | –
53 | CCN(Cc1ccccc1)c1ccccc1 | inactive | –
54 | CC[N+](CC)(CC(=O)Nc1c(C)cccc1C)Cc1ccccc1 (tested in a mixture with another compound) | inactive | –

Row | Structure (SMILES) | Potency | activity change, negative = inhibition
55 | CN(C)CCCN(C)CCCN(C)C | inactive | –
56 | Cc1ccnc(NS(=O)(=O)c2ccc(N)cc2)n1 | inactive | –
57 | CCCCCCCCCCCCCCCCCCO | inactive | –
58 | O=C(O)Cc1csc(-c2ccc(Cl)cc2)n1 | inactive | –
59 | NC(=O)N1c2ccccc2CC(=O)c2ccccc21 | inactive | –
60 | CCCCCC(C)N (stereo not given) | inactive | –
61 | CN1CCC(=C2c3ccccc3CCc3cccnc32)CC1 | inactive | –
62 | CCCCc1nc(Cl)c(CO)n1Cc1ccc(-c2ccccc2-c2nn[nH]n2)cc1 | inactive | –
63 | CCN(C=O)CC | inactive | –
64 | CC(=O)C1CCCCC1=O (stereo not given) | inactive | –
65 | COc1cc(-c2ccc(=O)[nH]n2)ccc1OC(F)F | inactive | –
66 | CCCc1ncc(C[n+]2ccccc2C)c(N)n1 | inactive | –
67 | O=C(CO)[C@@H](O)[C@H](O)[C@H](O)CO | inactive | –
68 | Clc1cc(Cl)c(Cl)nc1Cl | inactive | –
69 | CCNS(=O)(=O)c1ccc(C)cc1 | inactive | –
70 | Cc1coc2ccccc2c1=O | inactive | –

From PubChem BioAssay (Tox21)
